Rows were chosen to be rich in hits. Some 4.7% of all compounds tested hit in one or more screens of this group.
TIM10 inh: growth inhibitors of isogenic TIM10 control yeast, primary screen, counter-screen for tim10-1 yeast inhibitor project, luminescence, uHTS; S. cerevisiae TIM10 strain growth, BacTiter-Glo luminescence, 24 h; inhibition, % at 10 µM; 1.4% of 330,000 active; AID 463195, 2010;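 active means inhibition of 40% or more at the single tested concentration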;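 further: wild-type TIM10 isogenic control strain grown at permissive 25 °C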
Calb FLC: C. albicans growth inhibition with fluconazole, primary screen, CaCi-2 strain, Alamar Blue fluorescence; C. albicans CaCi-2 (fluconazole-resistant clinical isolate) + fluconazole, 48 h; growth inhibition, % (no concentration beside the values); 0.57% of 300,000 active;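 active means growth inhibition above about 58% in most replicates, limit read from the data, passing the limit was not always enough; inconclusive means exactly half the replicates above a set limit; inactive means most replicates below a set limit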;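 further: all wells also contain fluconazole at 8 µg/ml as a sub-toxic cotreatment; 0% = median of DMSO wells and 100% = median of geldanamycin control wells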
tim23-1 inh: growth inhibitors of tim23-1 mutant yeast, primary screen, luminescence, uHTS; S. cerevisiae tim23-1 growth, BacTiter-Glo luminescence, 24 h; inhibition, % at 20 µM; 1.3% of 330,000 active; AID 463212, 2010;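 active means growth inhibition of the mutant yeast at or above 50%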;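 further: temperature-sensitive mutant grown at 25 °C; plate controls were DMSO-treated mutant yeast for no effect and medium wells lacking yeast for full effect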
PfHsp90 set2: growth inhibition of PfHsp90-expressing yeast, primary screen, antimalarial PfHsp90 inhibitor project, S. cerevisiae, BacTiter-Glo luminescence, single point, set 2; inhibition, % at 9.4 µM; 0.32% of 310,000 active; BacTiter-Glo ATP, 48 h; yeast lacking PDR1 and PDR3 efflux regulators;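 active means every replicate shows inhibition above about 80%, whatever the replicate mean, limit read from the data; inconclusive means mean inhibition reaches the set limit but some replicate falls short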;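 further: 0% = DMSO neutral controls and 100% = 20 µM radicicol positive controls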
SKKanGAS inh: S. pyogenes SKKanGAS growth inhibitors in kanamycin, primary screen, streptokinase expression inhibitor project, SKKanGAS strain, BacTiter-Glo luminescence. 1.3% of 300,000 active. inhibition, % at 7.5 µM. 6 h;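 active means mean replicate score, as percent of positive control median, at least 50; inconclusive means mean below 50 but one replicate at or above 50; inactive means mean and every replicate below 50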;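 further: strain carries kanamycin resistance gene driven by streptokinase promoter and grows in 40 µg/ml kanamycin; loss of luminescence reflects streptokinase promoter inhibition or plain growth inhibition; 0% = median of DMSO wells and 100% = positive control at its reference dose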
tim10-1 inh: growth inhibitors of tim10-1 mutant yeast, primary screen, luminescence, uHTS; S. cerevisiae tim10-1 ts strain growth, BacTiter-Glo, 24 h; AID 463190, 2010; 2.2% of 330,000 active; inhibition, % at 20 µM;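 active means inhibition of at least 40%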;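 further: mutant grown at 25 °C; 0% = DMSO wells with yeast and 100% = wells holding no yeast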
tim10-1 conf: growth inhibitors of tim10-1 mutant yeast, confirmation, single concentration, luminescence, S. cerevisiae. inhibition, % at 20 µM. AID 463213, 2010. S. cerevisiae tim10-1 ts strain growth, BacTiter-Glo, 24 h. 56% of 7,400 active. shares compounds with tim10-1 inh;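 active means inhibition of yeast growth at or above a set limit in either of two repeat tests at 20 µM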;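 further: tim10-1 mutant grown at permissive 25 °C to find synthetic lethal compounds; 0% = DMSO yeast wells and 100% = medium wells without yeast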
The depositor's hits bear a star; ? = inconclusive; . = no result shown.

SMILES	TIM10 inh	Calb FLC	tim23-1 inh	PfHsp90 set2	SKKanGAS inh	tim10-1 inh	tim10-1 conf
Cc1ccc(NC(=O)CN2C(=O)S/C(=C/c3ccc(-c4cccc(C(=O)O)c4)o3)C2=O)cc1	.	.	.	0	.	.	.
CC1CC(C)CN(CCCNS(=O)(=O)c2ccc3c(c2)oc(=O)n3C)C1 (stereo not given)	2	1	2	-6	9	-1	.
Cc1ccc(OCCNC(=O)CCNC(=O)c2ccc(Cl)cc2)cc1	-1	.	1	-1	.	6	.
Cc1ccc(NC(=O)COc2ccc(Cl)cc2Cl)cc1S(=O)(=O)N1CCOCC1	33	.	36	-1	.	49*	20
CCCCCc1ccc(OCCCC[n+]2ccccc2)c(CCCCC)c1	-295	100*	-24	38	?	43*	32*
CC(C)=NOC(=O)c1ccc(-c2ccccc2)cc1	39	2	42	-23	1	54*	42*
O=C(CCN1C(=O)/C(=C/c2ccccc2)SC1=S)N1CCCCCC1	33	6	50	-5	1	44*	36*
CCCCCC(=O)NNC(=S)NC(=O)c1ccccc1[N+](=O)[O-]	18	-4	7	.	0	43*	26
CN(C)c1nc(OCCNC(=O)COc2ccc(Cl)cc2Cl)nc(N(C)C)n1	14	11	17	.	-11	44*	15
COc1cc(C)nc(N(C)S(=O)(=O)c2ccccc2Cl)n1	25	-11	23	-23	4	43*	26
CCCn1cnc2c(sc3nc4c(cc32)CSC(C)(C)C4)c1=O	32	54	29	-30	-9	41*	8
COc1ccc(-n2cc3c(-c4cccc(Br)c4)nnc(C)c3n2)cc1	26	55	48	-5	28	46*	31
COc1ccc([N+](=O)[O-])cc1NCc1ccccc1	9	0	27	12	9	43*	19
CN(C)S(=O)(=O)c1ccc(Cl)c(C(=O)NC2CCCCCCC2)c1	-5	1	2	17	12	11	.
COc1ccc(CN2C(=O)c3c(c(C)n(C)c3C)C2C(=O)NC2CCC(C)CC2)cc1 (stereo not given)	28	-46	33	.	1	42*	28
COc1ccc(CC(=O)NC(=S)Nc2cccc(CO)c2)cc1	12	-6	24	.	3	13	.
Cc1ccccc1C1C(C#N)=C2NC(=O)c3c(sc4c3CCCCC4)N2C2=C1C(=O)CC(C)(C)C2 (stereo not given)	28	?	48	.	18	46*	32*
COc1ccc(/C=N/NC(=O)c2cc(C34CC5CC(CC(C5)C3)C4)[nH]n2)cc1OC	26	51	38	1	4	28	.
CC(C)=C(NC(=O)c1ccccc1)C(=O)NC(Cc1ccccc1)C(=O)O (stereo not given)	-15	-5	8	-8	-3	12	.
CSc1nc2nccc(-c3ccc(Cl)cc3)n2n1	1	8	-6	4	-3	10	.
Cc1csc(NC(=O)c2ccc(C)c(S(=O)(=O)N3CCOCC3)c2)n1	19	?	12	.	1	41*	15
O=C(CSc1ccccn1)N1CCN(c2cccc(Cl)c2)CC1	14	10	18	14	-6	43*	17
CCCCOc1ccc(C(=O)Oc2cccnc2)cc1	10	-1	19	6	8	11	.
O=C(NN1C(=O)CSC1=S)c1cccnc1	2	-7	-4	.	-1	-14	.
Cn1nc(-c2ccccc2)cc1NC(=O)Nc1ccc(C(C)(C)C)cc1	26	1	40	-11	20	41*	39*
C=CCn1c(SCc2ccc(C#N)cc2)nnc1-c1ccc(C)cc1	17	16	36	.	-3	44*	28
CCN(Cc1nc2ccccc2c(=O)[nH]1)C(=O)COc1ccccc1-c1ccccc1	-7	.	27	21	.	0	.
Oc1ccc(C=Nc2ccc(N3CCOCC3)cc2)c(O)c1	-5	0	16	-3	2	13	.
